In ChEMBL document CHEMBL4513216, “Probing the Open Global Health Chemical Diversity Library for Multistage-Active Starting Points for Next-Generation Antimalarials” (ACS Infect Dis, 2020):
In all, about 69,000 compounds went through this assay and about 8,600 (12%) showed an effect of 50% or more. Shown is part of a subset that was picked to be rich in strong results.

The compounds below were run on Plasmodium berghei (assay: Screen against P. berghei liver stage (PbLuc), transformed with Luciferase, at 10uM). Conditions: tested at 10 uM.
Assay type: functional, HepG2

SMILES | INHIBITION [%]
CN(C)C(=O)CC1CC2(CCNCC2)c2cc(F)ccc21 (stereo not given) | 59.1
CCCC(C#N)NC(=O)c1sccc1CC (stereo not given) | 46.6
COCCN1CCCC2(CCN(c3ncc(Cl)cc3Cl)C2)C1=O (stereo not given) | -5.8
COCCN(Cc1cnn(C)c1)C(=O)C1CCN(C2CCCCC2)CC1 | 36.7
O=C(CC1=CSC2=NCCCN12)N1CCCCCC1c1ccco1 (stereo not given) | -4.01
COc1ccc(CNCc2c(C(C)C)nn(C)c2N(C)C)cn1 | 19.2
CO[C@@]1(C)C[C@@H](O)C12CCN(C(=O)c1ccccc1C(C)=O)CC2 | 40.7
CC(=O)N1CC(C)CN(C(=O)c2cscn2)c2ccccc21 (stereo not given) | -5.26
COCCC(=O)N1CCC2(COCc3cnc(N(C)C)nc32)C1 (stereo not given) | 53.2
COCCCN(C)[C@@H]1c2ccccc2C2(CCNCC2)[C@H]1O | 11.05
CCn1cnnc1CNC(=O)N1CCC(C(=O)NC)CC1 | 61.3
OCCN1CCCCC1c1cc[nH]n1 (stereo not given) | 6.26
CCC1CN(CC(=O)NCCC#N)CCO1 (stereo not given) | 52.6
O=C(c1ccnnc1)N1CCc2ncnc(C3CCOC3)c2CC1 (stereo not given) | 38.1
Cc1c(Br)cc2c(c1C)OCC(N(C)C)C2=O (stereo not given) | 24.8
O=C(CS(=O)(=O)C1CCCC1)NC(c1ccc(F)cc1)C1CC1 (stereo not given) | -32.6
COc1ccc(CN(C)[C@@H]2CN(S(=O)(=O)C(C)C)C[C@H]2O)cc1 | 2.15
Cn1cccc1-c1cc(C(=O)NCCCc2csc(N)n2)[nH]n1 | 35
O=C1NCCCCC1Sc1ccc(F)c(F)c1 (stereo not given) | 25.2
Cc1noc(CN2CCN(C(=O)c3ccccn3)CC2)n1 | 37.3
Cc1c(CN2CCC(C(=O)O)(n3ccnc3)CC2)oc2ccccc12 | 15.1
O=C(O)c1ccccc1C1CCN(Cc2ccc(-c3cc[nH]n3)o2)C1 (stereo not given) | 9.16
CCCn1ncc(C(=O)NC2CCN(CC3CCCO3)CC2)c1C (stereo not given) | 34.4
CCNc1ncc(C(=O)N[C@@H](C)[C@H](O)c2ccccc2)cn1 | 71.2
O=C(CC1CC1)N[C@@H]1CN(Cc2ccncc2)C[C@@H]2CCCO[C@@H]21 | 33.4
CCC1CCCN(S(=O)(=O)c2cnc3onc(C)c3c2)C1 (stereo not given) | 9
O=C(N1CCCC1)N1C[C@H]2CCC[C@@]2(COCc2ccccn2)C1 | 63.8
NS(=O)(=O)c1cnn(CC(=O)Nc2c(Cl)cccc2Cl)c1 | 42.3
COc1ccc(NC(=O)CSC(F)(F)F)cn1 | 66.7
O=C1NCc2ccccc2CC12CCN(Cc1ccccc1Cl)CC2 | 36.6
